Records with an inconclusive call do not appear. Active and inactive are the calls of the source. The call rests on the fitted dose curve; in most records, active means well fitted cell-killing curve with a large enough effect; inconclusive means small, poorly fitted or top-dose-only effect, or effect the other way; inactive means flat fitted curve, though single readings scatter.
On the % scale 0 is the no-effect control and ±100 the full control effect; potency means the concentration at half of the fitted maximal effect.

The assay relates to HeLa. Put plainly: Primary qHTS to identify gynecologic anti-cancer compounds using libraries of approved drugs and bioactive compounds (AID 1345084). Further: nearly all actives have a fitted effect of over 55% in size. Particulars: Gynecologic cancer cell panel viability, ATPlite luminescence, 48 h; series mostly up to 57.5 µM; activity change, negative = cytotoxicity: at the top concentration. Put shortly: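 Five-point cytotoxicity, 48 h drug exposure at 37 C, 5% CO2, on cells seeded 16 h beforehand. ATP content read by ATPlite luminescence.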
(In qHTS, concentration-response curves come from the screen itself.)
In the case of `CC1OC(OC2C(C)OC(OC3C(O)C(CO)OC(O[C@H]4CC[C@@]5(C)C(CC[C@]6(C)C5CC=C5C7[C@@H](C)[C@H](C)CC[C@]7(C(=O)O)CC[C@]56C(=O)O)C4(C)C)C3O)C(O)C2O)C(O)C(O)C1O` (some centres not stated), the activity change, negative = cytotoxicity was 9.15% [at 11.6 µM] (inactive).
Same read-out and setting: for `C[C@@H]1O[C@@H](OC[C@H]2O[C@@H](OC(CCCCc3ccc(O)cc3)CCc3ccc(O)cc3)[C@H](O)[C@@H](O)[C@@H]2O)[C@H](O)[C@H](O)[C@H]1O` (some centres not stated) the value was 5.23% [at 25.3 µM] (inactive); for `CC(c1ncncc1F)C(O)(Cn1cncn1)c1ccc(F)cc1F` (configuration not stated), 5.58% (inactive).
On the same count and under the same terms, for `CC1(C=O)CC[C@]2(C(=O)O[C@@H]3O[C@H](CO)[C@@H](O)[C@H](O)[C@H]3O)CC[C@]3(C)C(=CCC4[C@@]5(C)C[C@H](O)[C@H](O[C@@H]6OC[C@@H](O)[C@H](O)[C@H]6O)[C@@](C)(CO)C5CC[C@]43C)C2C1` (some centres not stated) the value was -5.1% [at 11.6 µM] (inactive).
For the compound `O=C(O)/C=C/c1cc2c(cc1O[C@@H]1O[C@H](CO)[C@@H](O)[C@H](O)[C@H]1O)OCO2`, the “activity change, negative = cytotoxicity” value was -3.62% [at 38.5 µM] (inactive).
Same read-out and setting: for `CC(C)O[C@@H]1O[C@H](CO)[C@@H](O)[C@H](O)[C@H]1O` the value was 8.4% (inactive); for `CC1=C2C3OC(=O)C(C)C3(O)CCC2(C)CCC1O` (configuration not stated), 7.02% (inactive); for `COC(=O)CC1CC(c2ccc(O)cc2)=NO1` (configuration not stated), -17.9% (inactive).
The same measure, in the same setting: for `CC(=O)C12OC(C)(C)OC1CC1C3CCC4=CC(=O)C=CC4(C)C3(F)C(O)CC12C` (configuration not stated) the value was 8.01% (inactive); for `C[C@H]1O[C@@H](O[C@H]2CC[C@@]3(C)C(CC[C@]4(C)C3CC=C3C5CC(C)(C)CC[C@]5(C(=O)O)CC[C@]34C(=O)O)C2(C)C)[C@H](O)[C@@H](O)[C@@H]1O` (some centres not stated), 3.34% [at 25.3 µM] (inactive).
On the same count and under the same terms, for `C=C1CCC2C(C)(C(=O)OC)CCCC2(C)C1CCC(C)CC(=O)O` (configuration not stated) the value was 0.975% [at 38.5 µM] (inactive); for `COc1ccccc1Oc1ccc(N(Cc2cccnc2)S(=O)(=O)CC(F)(F)F)cc1`, 2.91% (inactive); for `COc1ccc(Cl)c(Nc2nc3ccccc3nc2NS(=O)(=O)c2cccc(NC(=O)C(C)(C)N)c2)c1`, -28.9% (inactive).
Take `COC(=O)C1=CO[C@@H](O[C@@H]2O[C@H](CO)[C@@H](O)[C@H](O)[C@H]2O)[C@H]2[C@@H]1C=C[C@@]21C=C([C@H](C)O)C(=O)O1`: the “activity change, negative = cytotoxicity” value is -3.52% [at 25.3 µM] (inactive).
As for `CC1(C)CC2=C3C=CC4C5(C)CCC(O)C(C)(C)C5CCC4(C)C3(C)CCC2(C)C(O)C1` (configuration not stated), the “activity change, negative = cytotoxicity” value was -0.878% [at 25.3 µM] (inactive).
On the same count and under the same terms, for `O=C(O)c1ccc(OC2OC(CO)C(O)C(O)C2O)cc1` (configuration not stated) the value was 0.745% (inactive).
Still for that read-out and setting: for `CC(C)CN(C[C@@H](O)[C@H](Cc1ccccc1)NC(=O)O[C@@H]1CO[C@H]2OCC[C@H]21)S(=O)(=O)c1ccc(N)cc1` the value was -6.34% (inactive); for `C=C1C[C@]23C[C@H]1CC[C@H]2[C@@]1(C)CCC[C@@]2(C)C(=O)O[C@@H]([C@@H]3O)[C@@H]12`, -2.89% [at 38.5 µM] (inactive).
Turning to `CC(=O)O[C@H]1C[C@@]2(C)[C@@H](CC[C@H]3[C@@]4(C)C=CC(=O)[C@@H](C)[C@@H]4[C@H](O)C(=O)[C@@]32C)/C1=C(/CCC=C(C)C)C(=O)O`, the “activity change, negative = cytotoxicity” value is 1.91% [at 25.3 µM] (inactive).
Consider `COC(=O)N[C@H](C(=O)N1[C@@H]2CC[C@@H](C2)[C@H]1c1nc2ccc(-c3ccc4c(c3)C(F)(F)c3cc(-c5cnc([C@@H]6CCC7(CC7)N6C(=O)[C@@H](NC(=O)OC)C(C)C)[nH]5)ccc3-4)cc2[nH]1)C(C)C`, for which the “activity change, negative = cytotoxicity” value is -3.35% [at 25.3 µM] (inactive).
Take `COc1ccc(C2(O)c3ccccc3NC(=O)C2O)cc1` (configuration not stated): the “activity change, negative = cytotoxicity” value was 1.09% (inactive).
On the same count and under the same terms, for `O=C(CN1C(=O)C2(CCCC2)NCC1c1cc(F)cc(F)c1)Nc1ccc2c(c1)CC1(C2)C(=O)Nc2ncccc21` (configuration not stated) the value was 2.54% (inactive).
On the same count and under the same terms, for `C=C1C(=O)OC2CC3(C)C(CC12)C(C)=CC(O)C3OC(C)=O` (configuration not stated) the value was 4.95% [at 38.5 µM] (inactive); for `C[C@@H]1O[C@@H](O[C@H]2[C@H](OC(=O)[C@]34CCC(C)(C)C[C@H]3C3=CCC5[C@@]6(C)C[C@H](O)[C@H](O[C@@H]7O[C@H](CO)[C@@H](O[C@H]8OC[C@](O)(CO)[C@H]8O)[C@H](O)[C@H]7O)[C@@](C)(CO)C6[C@H](O)C[C@@]5(C)[C@]3(C)C[C@H]4O)OC[C@H](O)[C@@H]2O)[C@H](O)[C@H](O)[C@H]1O[C@@H]1OC[C@@H](O)[C@H](O[C@@H]2OC[C@](O)(CO)[C@H]2O)[C@H]1O` (some centres not stated), -3.15% [at 6.55 µM] (inactive).
Same read-out and setting: for `O=C(O)[C@H](Cc1ccc(Nc2nccc3ccncc23)cc1)NC1=C(Br)C(=O)C12CCCCC2` the value was -1.53% (inactive); for `CC(C)C(C(=O)N(C)C(C)C(N)=O)N(C)C(=O)C1CCCN1C(=O)/C=C/C=C/C(O)C(C)O` (configuration not stated), 7.13% [at 25.3 µM] (inactive).
`Nc1nc2c(c(=O)[nH]1)C[C@@H](CCc1ccc(C(=O)N[C@@H](CCC(=O)O)C(=O)O)cc1)CN2`: the Potency was 282 nM (active).
